Results: PubChem BioAssay AID2551 (National Center for Advancing Translational Sciences (NCATS), 2010)
Screen size: about 310,000 compounds; about 17,000 (5.5%) were called active. About 11% were inconclusive and are not listed. The call rests on the fitted dose curve; in most records, active means well fitted inhibition curve with a large enough effect; inconclusive means small, poorly fitted or top-dose-only effect, or effect the other way; inactive means no such curve, though single readings can be large or run the other way. The full list was thinned out, with actives kept by preference.

These compounds were tested against Nuclear receptor ROR-gamma (Mus musculus) (UniProt P51450) (assay: qHTS for inhibitors of ROR gamma transcriptional activity). Settings: Drosophila S2 Gal4-RORgamma UAS-luciferase reporter, 20 h; series mostly up to 53.6 µM; activity change, negative = inhibition: at the top concentration.
How it was run: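 Drosophila S2 cells stably expressing Gal4-DBD/mouse RORγ fusion under metallothionein promoter plus UAS-luciferase; compound 1 h, then 700 uM CuSO4 induction for 20 h at ambient temperature; inhibition read as reduced luminescence.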
Further: nearly all actives have a fitted effect of over 60% in size.
On the % scale 0 is the no-effect control and ±100 the full control effect; potency means the concentration at half of the fitted maximal effect.

Chain of Nuclear receptor ROR-gamma (Mus musculus) (P51450 whole entry, looked up, the tested form may be a part): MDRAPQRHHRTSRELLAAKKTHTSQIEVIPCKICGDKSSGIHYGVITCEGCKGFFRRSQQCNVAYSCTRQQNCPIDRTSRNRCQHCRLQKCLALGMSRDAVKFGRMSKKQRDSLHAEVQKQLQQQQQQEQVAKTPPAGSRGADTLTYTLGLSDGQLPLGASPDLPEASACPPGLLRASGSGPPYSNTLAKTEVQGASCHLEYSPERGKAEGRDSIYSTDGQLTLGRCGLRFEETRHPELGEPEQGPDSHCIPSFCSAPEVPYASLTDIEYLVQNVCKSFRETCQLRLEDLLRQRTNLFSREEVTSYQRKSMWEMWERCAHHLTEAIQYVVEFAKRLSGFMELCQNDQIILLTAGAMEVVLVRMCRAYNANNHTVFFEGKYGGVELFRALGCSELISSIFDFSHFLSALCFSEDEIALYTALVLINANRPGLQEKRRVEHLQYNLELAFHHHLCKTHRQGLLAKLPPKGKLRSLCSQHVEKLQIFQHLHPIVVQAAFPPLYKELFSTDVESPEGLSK

Activity change, negative = inhibition, inactive:
Cc1nccn1CC(=O)N/N=C/c1ccc(O)c(O)c1 -18%
O=C(NCCc1ccc(Cl)cc1)C1CCCN1C(=O)NCc1ccccc1 (centres undefined) 0.783%
CC(=O)Nc1cccc([N+](=O)[O-])c1 -1.22%
COc1cc(OC)c(NC(=O)c2ccc(Br)o2)cc1Cl 3.59%
COc1ccc2nc(C)cc(Nc3cccc(C(=O)O)c3)c2c1 34.5%
CCCCC(=O)Nc1cc(C)c2c(=O)oc3ccccc3c2n1 3.53%
COC(=O)[C@@H](Cc1ccccc1)NC(=O)NCCc1ccccc1 12.9%
Cc1ccc(F)c(NC(=O)CCOc2ccccc2C)c1 -20.8%
O=C(CCc1ccccc1F)N1CCN(c2ccccc2)CC1 -19.2%
Cc1ccc(C(=O)NCCNC(=O)c2cnccn2)cc1 -10.2%
Cc1cc2c(c(=O)n1Cc1ccccc1)C1O[C@](CCCCN3C(=O)c4ccccc4C3=O)(Cc3ccccc31)O2 18.4% [at 10 µM]
C=CCn1cc(Cl)cc(C(=O)Nc2ccccc2)c1=O 14.3%
Cn1c(=O)cc(OCC(=O)N2CCN(c3ccccc3F)CC2)c2ccccc21 -6.44%
COc1ccc(C(=O)NNC(=O)c2cc(C)[nH]n2)cc1 27.8%
O=C(CN(c1cc(C(F)(F)F)ccc1Cl)S(=O)(=O)c1ccccc1)NCc1cccnc1 22.7%
Cc1ccccc1-c1nc(CS(=O)(=O)CC(=O)NC(C)c2ccccc2)c(C)o1 (centres undefined) 11.3%
O=C(Nc1ccccc1N1CCCCC1)c1cccc(F)c1 -27.2%
Cc1nn(C)c(Cl)c1CN1CCC(Oc2ccc(C(=O)N3CCCC3)cc2)CC1 -28%
COCC(=O)N1CCc2ccc(NC(=O)c3ccccc3Cl)cc2C1 8.09% [at 1.91 µM]
COc1cc2[nH]c(=O)n(Cc3ccc(C(=O)NC4CCN(Cc5ccccc5)CC4)cc3)c(=O)c2cc1OC 6.06%
COc1ncnc2sc3c(c12)CCCC3 -11.1%
O=C(COCc1cc(-c2ccc3c(c2)OCO3)on1)N1CCN(c2cccc(Cl)c2)CC1 4.21%
COc1cccc2c(N/N=C/c3ccco3)cc(C)nc12 -25.1%
COc1ccc(OCC(=O)NNC(=O)c2ccc(-c3ccccc3)cc2)cc1 -11.6%
Cc1cc(=O)cc(C)n1-c1ccc(Cl)c(Cl)c1 28%
Cc1cc2c(cc1S(=O)(=O)NCc1ccc(Cl)cc1)OCC(=O)N2 6.35%
Cc1cc(C)n(-c2cc(Oc3ccccc3)ncn2)n1 1.14%
O=C(O)c1ccccc1NC(=O)c1ccccc1-c1ccccc1C(=O)O -14.3%
Cc1cccc(NC(=O)Nc2nnc(-c3ccccc3)o2)c1 -2.44%
CC(C)[C@@H]1COC(c2cccc(C3=N[C@H](C(C)C)CO3)c2)=N1 -41.6%
CCCOc1cccc(C(=O)NCCCNC(=O)c2cccnc2)c1 22.3%
COc1cc(OC)c(NS(=O)(=O)c2cn(C)cn2)cc1Cl -31.2%
COc1ccc(NC(=O)c2nc(-n3nc(C)cc3C)ccc2Cl)cc1Cl 3.42%
CC(=O)NC(=S)Nc1ccc(NC(=O)c2cccnc2)cc1 28.8%
COc1ccc(NS(=O)(=O)c2ccc(F)cc2F)cn1 0.367%
O=S(=O)(NCC1CC1)c1ccc(F)c(Cl)c1 18.8%
CCCNC(=S)N1CCC(NC(=O)c2ccc(OC)cc2)CC1 25.5%
Cc1snc(SCc2c(F)cccc2Cl)c1C#N 15.7%
COc1ccc(S(=O)(=O)N(C)CC(=O)N2CCCC2)cc1 -15.8% [at 1.91 µM]
COc1cccc2cc(C(=O)NCc3ccc(C)cc3)c(=N)oc12 -13.8%
Cc1cc(N2C(=O)C(O)=C(C(=O)c3ccc(C)o3)C2c2ccc(OCc3ccccc3)cc2)no1 (centres undefined) -4.37%
CCN(CC)CCCNC(=O)c1c(O)c2cc(F)cc3c2n(c1=O)C(C)CC3 (centres undefined) -23%
Cc1cccc(OCC(=O)Nc2ccccc2F)c1 -0.216%
COc1ccc(-c2nc(SCC(=O)N3CCCC3)n[nH]2)cc1 29.5%
C[C@H](NC(=O)C1CC(=O)N(c2ccc3c(c2)OCCO3)C1)C(=O)N1CCC(C(=O)O)CC1 (some centres undefined) -3.96%
CC(=O)Nc1ccc(S(=O)(=O)N2CCC(C(=O)N[C@@H](Cc3ccccc3)C(=O)O)CC2)cc1 5.02%
Cc1[nH]c2ccc(S(N)(=O)=O)cc2c1C -1.39% [at 10 µM]
Cc1c(Cl)cccc1NC(=O)NCc1ccc(C)n1C -21.2%
COc1ccc2[nH]c(C)c(CCN(Cc3cccs3)C(=S)Nc3ccccc3OC)c2c1 38.3%
Cc1cccc(-c2nnc(SCC(=O)O)n2Cc2ccccc2)c1 4.58%
NS(=O)(=O)c1ccc(NC(=S)N2CCCC2)cc1 -8.65%
COc1ccccc1OCc1nnc(SCC(N)=O)n1-c1ccccc1 7.44%
COc1ccc(CCn2c(=N)c(C(=O)NCC3CCCO3)cc3c(=O)n4cccc(C)c4nc32)cc1OC (centres undefined) -28%
O=c1[nH]c(=S)[nH]c2[nH]c(=S)[nH]c12 8.76%
CC(CCc1ccccc1)NC(=O)c1cnc(Cl)c(Cl)c1 (centres undefined) 10.2%
COc1cc(NS(=O)(=O)c2ccc(NC(=S)NC(=O)c3ccc(Br)cc3)cc2)ncn1 30%
OC(CNC1CCCC1)COc1ccc(F)cc1 (centres undefined) -1.27%
COc1ccc(-c2c3c(=O)n(C)c(=O)n(C)c3cn2-c2cccc(OC)c2)cc1 44.8%
CC(C)(C)NS(=O)(=O)c1ccc(NC(=O)C2CCCO2)cc1 (centres undefined) 1.02%
CCOc1ccccc1NC(=O)Cn1ncc2ccc([N+](=O)[O-])cc21 -2.79%
COc1ccc(-c2nnc3ccc(SCc4ccccc4)nn23)cc1 18.6%
CCc1nc2nc(C)c(NS(=O)(=O)c3ccc4c(c3)CCCC4)c(=O)n2[nH]1 -9.27%
O=C(C1CC1)N1N=C(c2ccc(Br)cc2)CC1(O)C(F)(F)F (centres undefined) -5.41%
NC(=O)c1c(NC(=O)CSc2nc(N)cc(=O)[nH]2)sc2c1CCCC2 11.5%
O=C(NC1CCN(C(=S)Nc2ccc(Cl)cc2)CC1)C1CCCCC1 -23.5%
CCOC(=O)COc1cc(O)c2c(=O)cc(-c3ccccc3)oc2c1 -12%
CC(C)Oc1ccc(CCc2nnc(SCC(=O)O)n2-c2ccccc2)cc1 1.09%
COc1ccc(NC(=O)CS(=O)(=O)c2ccccc2)cc1 16.7%
COC(CNC(=O)c1ccc2c(c1)ncn2-c1cc(C)cc(C)c1)OC 9.19%
Cc1cccc(NC(=S)NC23CN4CN(CN(C4)C2)C3)c1 -15.1%
C=CCNC(=S)N/N=C/c1ccc(OCc2ccccc2)cc1 -11.3%
CCc1ccccc1NC(=O)NCCN1CCCCC1 8.95%
CC1CCC(NC(=O)CN(C)S(=O)(=O)c2ccc3c(c2)c(=O)n(C)c(=O)n3C)CC1 (centres undefined) -4.79%
Cn1c(SCC(=O)N2CCCC2)nnc1-c1ccc2c(c1)OCO2 3.23%
COc1cc(C(=S)NCc2ccccc2)cc(Br)c1O 15.3%
Cc1cc(C)cc(NC(=O)NCc2ccccn2)c1 11.9%
CCOc1cc2[nH]c(=S)n(CCCN3CCCC3=O)c(=O)c2cc1OCC -1.37%
Cc1cccc(C(=O)NNC(=O)CSc2nnc(C(C)C)n2C)c1 -19.4%
COc1cccc(OC)c1C(=O)Nc1c(C(=O)N2CCN(c3ccccn3)CC2)oc2ccccc12 26.4%
CC(=O)N(OCc1ccc(OC(C)C)c(Cl)c1)C(C)=O 11%
CCC1CCCCN1C(=S)Nc1ccc(S(=O)(=O)Nc2ncccn2)cc1 (centres undefined) -0.779%
Cc1ccccc1OCC(=O)Nc1ccc(S(=O)(=O)N2CCOCC2)cc1 -1.13%
Oc1cccc(C2c3[nH]c4ccccc4c3CCN2Cc2cnn(-c3ccccc3)c2)c1 (centres undefined) 17.3%
O=[N+]([O-])c1ccc(N2CCSCC2)cc1O 11.6%
CC(=O)c1ccc2c(c1)OCCOCCOc1ccc(C(C)=O)cc1OCCOCCO2 25%
COc1ccc(C(=O)CCc2ccccc2O)c(OC)c1 3.95% [at 1.91 µM]

Potency, active:
COc1ccccc1-c1nnc(NC(=O)c2cccc(N3C(=O)CCC3=O)c2)o1 11.2 µM
COc1cccc(/C(C)=N/Nc2ncc(Cl)cc2Cl)c1 12.6 µM
Cc1[nH]n(C(N)=S)c(=O)c1N=Nc1ccc(Cl)cc1Cl 0.562 µM
CC1=NN(C(=O)CCc2ccccc2O)C(O)(C(F)(F)F)C1 (centres undefined) 8.91 µM
COc1ccc(C(=O)N/N=C(\C)CC(=O)Nc2ccc(Cl)cn2)cc1 5.01 µM
CCOC(=O)CNC(=O)CSc1nnc(COc2ccc(Cl)cc2)n1CC 7.94 µM
CC(C)n1c(O)c(N=Nc2ccccn2)c2ccccc21 8.91 µM
CCOC(=O)c1cnc(Nc2nc3ccccc3o2)nc1CSC(=S)N1CCCCC1 0.447 µM
Cc1cccc(NC(=S)N2CCC(c3nc4ccccc4s3)CC2)c1 12.6 µM
Cc1n[nH]c(=O)n1-c1ccc(Oc2ccccc2)cc1 2.82 µM
COc1ccc(-n2nnnc2-c2nc3ccccc3s2)cc1 12.6 µM
Cc1ccc(S(=O)(=O)N2CCN(C(=O)CSc3cc(C)ccc3C)CC2)c(C)c1 3.16 µM
Cc1cccc(-n2c(C)cc(/C=N/NC(N)=S)c2C)c1 3.55 µM
S=C(NCc1cccs1)Nc1ccc(Cl)cc1 6.31 µM
COc1ccc(-c2[nH]ncc2/C=N/NC(=O)c2cc(Br)ccc2O)c(OC)c1 2.24 µM
CCOc1cc(/C=C(/C#N)c2ccc(Cl)cc2)cc(Cl)c1OCC(=O)O 0.891 µM
COc1ccc(C(=O)NNC(=S)NC(=O)c2ccccc2)cc1 4.47 µM
CCc1ccc(/C=N/NC(=O)c2ccc(OC3CCCC3)cc2)s1 11.2 µM
CCOC(=O)c1c(-c2ccccc2)csc1NC(=S)NC(=O)c1ccccc1 2.82 µM
Cc1cccc(NC(=O)NC(=S)NC(=O)c2ccccc2)c1 2.51 µM
Cc1nn(C)cc1C(=O)NNC(=S)Nc1ccc(Cl)cc1 11.2 µM
CC1CC2=C(CC1/C=N/NC(N)=S)C(C)(C)CCC2 (centres undefined) 1.41 µM

Potency, inactive:
COc1cccc(CNS(=O)(=O)c2ccc3c(c2)N(C(C)=O)CCS3)c1
